Assay outcomes as filed in PubChem BioAssay.
Compounds with a hit are over-represented: about 2.8% of the library has one in this group of screens.
KDM5B inh = inhibitors of human KDM5B histone demethylase. KDM5B demethylase, FDH-coupled NADH fluorescence (FDH is formaldehyde dehydrogenase). Potency, µM (top dose mostly 57.7 µM), most hits filed as inhibitors. 220,000 tested, 2.6% active. AID 1347165; active = well fitted inhibition curve with a large enough effect; inconclusive = small, poorly fitted or top-dose-only effect; inactive = no such curve, though single readings can be large or run the other way; note: potency is the fitted concentration of half-maximal effect; 0% is about no effect; nearly all actives have a fitted effect of over 70% in size
Target sequence (Q9UGL1 whole entry, looked up): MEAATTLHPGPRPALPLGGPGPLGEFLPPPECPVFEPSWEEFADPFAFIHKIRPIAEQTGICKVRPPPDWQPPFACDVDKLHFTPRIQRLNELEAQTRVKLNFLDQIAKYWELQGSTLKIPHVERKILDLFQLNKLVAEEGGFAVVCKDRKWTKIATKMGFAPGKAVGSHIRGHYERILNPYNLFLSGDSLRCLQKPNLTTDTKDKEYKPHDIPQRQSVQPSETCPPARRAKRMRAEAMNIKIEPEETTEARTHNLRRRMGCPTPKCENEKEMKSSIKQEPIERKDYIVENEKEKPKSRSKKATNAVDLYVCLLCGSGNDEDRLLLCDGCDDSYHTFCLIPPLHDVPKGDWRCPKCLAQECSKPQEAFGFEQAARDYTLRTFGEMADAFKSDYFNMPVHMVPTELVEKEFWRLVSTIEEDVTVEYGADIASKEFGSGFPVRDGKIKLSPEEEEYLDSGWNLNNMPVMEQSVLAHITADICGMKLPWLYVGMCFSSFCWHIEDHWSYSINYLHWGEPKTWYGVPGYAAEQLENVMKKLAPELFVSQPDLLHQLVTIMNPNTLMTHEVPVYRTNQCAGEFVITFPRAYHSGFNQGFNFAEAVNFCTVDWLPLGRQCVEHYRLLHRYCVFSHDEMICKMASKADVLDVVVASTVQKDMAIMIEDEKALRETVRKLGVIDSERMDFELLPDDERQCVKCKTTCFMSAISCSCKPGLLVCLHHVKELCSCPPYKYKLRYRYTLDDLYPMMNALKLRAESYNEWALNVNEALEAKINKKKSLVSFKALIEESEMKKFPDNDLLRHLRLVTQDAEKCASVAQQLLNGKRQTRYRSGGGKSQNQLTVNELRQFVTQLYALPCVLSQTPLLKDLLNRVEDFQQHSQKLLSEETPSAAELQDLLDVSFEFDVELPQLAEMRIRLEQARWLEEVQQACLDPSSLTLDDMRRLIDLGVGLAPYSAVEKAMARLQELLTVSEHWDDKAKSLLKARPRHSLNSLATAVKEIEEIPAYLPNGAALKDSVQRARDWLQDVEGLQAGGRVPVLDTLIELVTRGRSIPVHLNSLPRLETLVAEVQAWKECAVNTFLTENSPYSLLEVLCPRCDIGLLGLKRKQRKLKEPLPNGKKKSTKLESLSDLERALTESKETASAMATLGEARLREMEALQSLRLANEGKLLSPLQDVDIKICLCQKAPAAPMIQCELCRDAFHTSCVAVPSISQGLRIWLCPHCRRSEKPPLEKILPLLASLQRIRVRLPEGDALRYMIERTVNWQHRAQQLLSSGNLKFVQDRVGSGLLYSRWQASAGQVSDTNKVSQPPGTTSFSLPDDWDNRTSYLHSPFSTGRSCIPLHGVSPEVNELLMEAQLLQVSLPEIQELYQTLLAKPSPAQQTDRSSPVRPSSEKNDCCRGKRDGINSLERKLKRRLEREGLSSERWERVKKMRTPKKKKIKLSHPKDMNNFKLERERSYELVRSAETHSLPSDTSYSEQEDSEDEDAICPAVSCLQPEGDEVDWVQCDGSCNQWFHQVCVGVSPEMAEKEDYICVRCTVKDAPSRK
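Compound dilutions met 200 nM (final) KDM5BΔAP for 10 min at room temperature before substrate addition. The substrate mix held 12.5 µM H3K4me3 with cofactors 25 µM α-ketoglutarate and 50 µM Fe²⁺. NADH signal gain over 30 min defined activity.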
IP6K1 inhibitor = blocks human inositol hexakisphosphate kinase 1. IP6K1 kinase, ADP-Glo luminescence, 2 h; active compounds read low. 140,000 tested, 0.81% active. Q92551. activity change, % (series mostly up to about 58 µM); in the data active = activity change below about -25%; note: % is set by controls: 0 for no effect and ±100 for the full control effect
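ADP-Glo luminescence measures ADP made by human IP6K1 during a 2 h RT reaction with ATP/IP6 (mix at 1.3 mM/130 uM); top library doses 57.5 and 19.1 uM final.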
Active calls of the source: *; i = inactive; ? = inconclusive; / = not tested or not shown.

SMILES	KDM5B inh	IP6K1 inhibitor
O=C(Nc1ccccc1)c1cnc2c(c1)N([S+](=O)([O-])c1cccnc1)CCC2	i	18.1
COc1ccc(-c2nnc3ccc(N4CCN(c5ccccn5)CC4)nn23)nc1	i	-17.3
c1cnc(N2CC[C@H](c3nnc(-c4ccncc4)o3)C2)nc1	31.6µM*	6.6
CN1CCc2[nH]cnc2C12CCN(C(=O)c1cccc(-n3cccn3)c1)CC2	i	-3.6
CN1CCN(C(=O)C2CN(c3ccnc4ccnn34)C2)CC1	/	2.0
CN1Cc2ccc(NCc3ccccc3)nc2C(C)(C(=O)NCc2ccc3c(c2)OCO3)C1 (centres undefined)	?	0.4
CN(C)C(=O)c1ccc2c(c1)n(Cc1ccc(F)cc1)c(=O)c1ccnn12	28.2µM*	0.2
O=C(c1cc(-c2cccc(C(F)(F)F)c2)c2nncn2n1)N1CCCCC1	/	-4.0
CCOc1ccc(-c2cc3c(=O)n(CCNC(=O)c4ccc(C#N)cc4)ccn3n2)cc1	20µM*	-8.2
CC(C)NC(=O)NC[C@H]1O[C@@H](CO)[C@@H](O)[C@H]1N1CCN(c2ccccn2)CC1	?	-5.0
CCCc1noc(CCC(=O)Nc2ccc(OC)c(OC3CCCC3)c2)n1	i	/
CC(C)Nc1nc(-c2ccc3c(c2)CCCN3S(C)(=O)=O)cs1	i	/
NC(=O)c1cccnc1NCc1cccc(C(F)(F)F)c1	i	/
CC1(C(=O)N2CCC2)CN(Cc2ccccc2)Cc2ccc(N3CCOCC3)nc21 (centres undefined)	?	-12.9
COc1ccc(-c2ccc3nnc(CNC(=O)c4ccc(C#N)cc4)n3n2)cc1	i	-9.6
O=C(NC1CCN(Cc2cccc(-c3ccc(F)c(F)c3)c2)CC1)c1ccc(F)cc1	/	1.8
COCC(=O)N[C@@H]1CN(C(=O)c2ccc(OC)cc2OC)CC[C@@H]1c1nc(C)no1	/	3.5
CCCc1noc(-c2ccn3c(CNC(=O)c4ccccc4Cl)nnc3c2)n1	i	24.1
Cc1nnc(-c2cc(-c3cccc(O)c3)ccn2)n1-c1ccccc1	i	-3.3
COc1ccc(-c2ccccc2C(=O)N2CCC(NC(=O)c3ccccc3C)CC2)nn1	/	0.6
CCc1nnc(NC(=O)Cn2ccc3ccc(Cl)cc32)s1	i	/
COCCOC1CN(C2CCN(S(=O)(=O)c3cccc(F)c3)CC2)C12CCCCC2 (centres undefined)	/	6.0
CC(=O)Nc1cccc(-c2nccc3c(=O)cc(N4CCOCC4)oc23)c1	35.5µM*	5.0
COc1ccc(-c2ccc3nnc(CNC(=O)c4cccc(C#N)c4)n3n2)cc1	28.2µM*	15.1
COc1cccc(CC(=O)NCc2nnc3ccc(-c4ccccc4)nn23)c1	i	14.6
SMILES	KDM5B inh	IP6K1 inhibitor
CC(C)n1nc(OC(C)(C)C(=O)NCCOc2ccccc2)c2cc(CN3CCOCC3)ccc21	28.2µM*	-7.9
CNC(=O)c1cc(-c2ccc(Cl)nc2)nc2c1cnn2C	/	-8.7
CC(C)CNC(=O)Cc1c[nH]c2ncc(-c3cnn(C)c3)cc12	39.8µM*	-14.2
CN(C)C[C@@H]1CN(C2CCOCC2)C[C@H]1NC(=O)c1n[nH]c2ccccc12	22.4µM*	4.5
CCCCNC(=O)c1ccc2c(c1)n(Cc1ccc(F)cc1)c(=O)c1ccnn12	22.4µM*	3.4
CC(C)(C)c1ccc(C(=O)NCC(=O)NC2CCCC2)cc1	i	/
Cc1ccc(C)c(CS(=O)(=O)Cc2nc(CC(C)C)no2)c1	i	/
Cc1cc(C)cc(-n2ccn3c(SCC(=O)c4ccc(Br)cc4)nnc3c2=O)c1	i	/
CCOC(=O)c1ccc(NC(=O)Cn2c(N(C)Cc3ccccc3)nc(C)cc2=O)cc1	i	8.6
CN1CCCCC12Cc1ccccc1CN(C(=O)C1CCCC1)C2 (centres undefined)	i	-7.9
COCC1CN(C2CCC2)CC12CCN(C(=O)c1sc(C)nc1C)CC2 (centres undefined)	/	5.4
CCc1[nH]c2c(CNC(=O)C3(C)CCCCO3)cc(F)cc2c1C (centres undefined)	20µM*	1.0
c1cn(-c2ccc3cn[nH]c3c2)c(-c2cc3n(n2)CCCNC3)n1	i	-6.4
Cc1ccc(-c2nc(CNC(=O)C3CCNC3)[nH]c2-c2ccccn2)cc1 (centres undefined)	i	-9.5
CC(C)(Oc1nn(Cc2cccc(Cl)c2)c2ccccc12)C(=O)NC1CCC(O)CC1 (centres undefined)	?	-8.9
COc1cccc(-c2ccc(C(=O)N3CCC(NC(=O)C(C)(C)C)CC3)cc2)c1	/	16.9
COc1ccccc1-c1cc(C(=O)NCc2ccccc2F)nn2cnnc12	/	2.2
Cc1ccccc1-c1nc(N2CCOCC2)cc2c1CN(CC1CC1)C2=O	35.5µM*	17.5
CCCN1CCCCC12Cc1ccccc1CN(C(=O)C1CCCC1)C2 (centres undefined)	50.1µM*	-6.2
Cc1cc(C)cc(-c2ccc(CN3CCCC(N[S+](=O)([O-])c4cccc(C(F)(F)F)c4)C3)cc2)c1 (centres undefined)	/	-9.2
COc1ccc(-c2ccc3nnc(CNC(=O)c4cccn4C)n3n2)cc1	28.2µM*	-7.0
COc1ccc(CCC(=O)N2CCC(Cc3nc(C4CC4)n[nH]3)CC2)cc1	20µM*	-6.7
CN1CCC(NC(=O)c2ccc3c(c2)n(Cc2ccc(F)cc2)c(=O)c2ccnn23)CC1	28.2µM*	4.3
COc1ccccc1-c1cccc(C(=O)N2CCN([S+](=O)([O-])c3ccc(C)cc3)CC2)c1	/	16.4
CC(C)NC[C@H]1O[C@@H](CO)[C@@H](O)[C@H]1N1CCN(c2ccccn2)CC1	25.1µM*	-6.7
SMILES	KDM5B inh	IP6K1 inhibitor
COc1ccc(C(=O)NCc2nnc3ccc(-c4ccc(Cl)cc4)nn23)cc1OC	?	41.2
CC(C)N1CCC2(CC1)CN(C(=O)c1cnccn1)Cc1ccccc1O2	/	-16.2
COc1ccc(-c2ccc3nnc(CNC(=O)C(C)Oc4cccc(Cl)c4)n3n2)cc1 (centres undefined)	28.2µM*	-0.7
CCc1noc(-c2cccn3c(CNC(=O)c4ccccc4F)nnc23)n1	31.6µM*	-1.1
NNc1cccc(S(=O)(=O)c2cccc(NN)c2)c1	i	/
c1cncc(-c2ccnc3nc(CCC4CCCC4)nn23)c1	i	-3.1
CNC(=O)c1cc2cc(-c3c(C)noc3C)nc(-c3ccccc3C)c2o1	35.5µM*	5.2
O=C(Cn1ccccc1=O)Nc1ccc(Cl)cc1Cl	i	/
CNC(=O)c1cc(C2CC2)nc2onc(C3CCN(C(=O)c4ccccc4C)C3)c12 (centres undefined)	/	-7.8
CCNC(=O)Cn1c(CO)cnc1SCc1ccccc1C	i	/
CN(C)c1cccc(C(=O)NC2CCN(c3cnn(C)c(=O)c3)CC2)c1	25.1µM*	16.4
COc1ccccc1-c1cnc(Nc2cccc(N[S+](C)(=O)[O-])c2)c2c1CCO2	25.1µM*	29.5
c1cc(-c2cc3c(ccn3Cc3ccncc3)c(N3CCOCC3)n2)c2cc[nH]c2c1	20µM*	-2.3
